Screens (PubChem)
This is a sample that favours compounds with a hit; in the whole collection about 10% have one here.
HP1b binding inh: HP1-beta chromodomain-methylated histone interaction inhibition. AlphaScreen HP1-beta / biotin-H3K9me3 peptide binding. Potency, µM (highest dose often 114 µM), actives largely listed as inhibitors. 390,000 tested, 0.56% active; further: nearly all actives have a fitted effect of over 70% in size
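AlphaScreen: HP1-beta (50 nM) preformed 30 min with biotin-H3(1-18)K9me3 peptide (50 nM) in PBS pH 7.4, 0.01% Tween-20. Compound added for 30 min at RT, then streptavidin donor/nickel chelate acceptor beads (10 ug/mL) for 30 min.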
G9a inh: blocks human histone lysine methyltransferase G9a; G9a H3K9 monomethylation, AlphaScreen, 2 h; Potency, µM (top dose mostly 102 µM), usual class: inhibitors; 350,000 tested, 8.8% active; further: nearly all actives have a fitted effect of over 75% in size
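Compounds were preincubated with 20 nM G9a for 15 min, after which biotinylated H3K9 peptide (500 nM) and SAM (20 uM) started a 2 h room-temperature reaction. Monomethylated product was quantified by antibody-based AlphaScreen chemiluminescence.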
Six1-Eya2 inh: blocks human Six1 binding to Eya2; AlphaScreen GST-Six1/His-Eya2 binding, biochemical; hits give low values; activity change, % (concentration not given with the values); 360,000 tested, 0.56% active; AID 651725; in the data active means activity change below about -65%; inconclusive means mostly about -30% to -63%
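AlphaScreen luminescence read after one hour at 37 °C in darkness. Pin-transferred compounds met GST-Six1 and His-Eya2 protein (5X stock 250 nM/500 nM) plus glutathione donor and Ni-chelate acceptor beads (5X, 50 ug/mL).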
BAZ2B block: BAZ2B (human) inhibition; Potency, µM (highest dose often 114 µM), hits mostly inhibitors; 360,000 tested, 4.4% active; AID 504333; AlphaScreen BAZ2B-H3K14Ac peptide displacement; further: nearly all actives have a fitted effect of over 60% in size
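Multi-concentration screen (max 110 uM) measuring displacement of acetylated histone H3 peptide from BAZ2B by AlphaScreen, using 50 nM protein, 50 nM peptide and 10 ug/mL streptavidin donor plus Ni-chelate acceptor beads.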
JMJD2A Tudor inh: blocks the human JMJD2A Tudor domain. AlphaScreen JMJD2A-Tudor / H3K4me3 peptide binding. Potency, µM (highest dose often 114 µM), usual class: inhibitors. 390,000 tested, 4.4% active; further: nearly all actives have a fitted effect of over 50% in size
Target sequence (O75164 whole entry, looked up, the tested form may be a part): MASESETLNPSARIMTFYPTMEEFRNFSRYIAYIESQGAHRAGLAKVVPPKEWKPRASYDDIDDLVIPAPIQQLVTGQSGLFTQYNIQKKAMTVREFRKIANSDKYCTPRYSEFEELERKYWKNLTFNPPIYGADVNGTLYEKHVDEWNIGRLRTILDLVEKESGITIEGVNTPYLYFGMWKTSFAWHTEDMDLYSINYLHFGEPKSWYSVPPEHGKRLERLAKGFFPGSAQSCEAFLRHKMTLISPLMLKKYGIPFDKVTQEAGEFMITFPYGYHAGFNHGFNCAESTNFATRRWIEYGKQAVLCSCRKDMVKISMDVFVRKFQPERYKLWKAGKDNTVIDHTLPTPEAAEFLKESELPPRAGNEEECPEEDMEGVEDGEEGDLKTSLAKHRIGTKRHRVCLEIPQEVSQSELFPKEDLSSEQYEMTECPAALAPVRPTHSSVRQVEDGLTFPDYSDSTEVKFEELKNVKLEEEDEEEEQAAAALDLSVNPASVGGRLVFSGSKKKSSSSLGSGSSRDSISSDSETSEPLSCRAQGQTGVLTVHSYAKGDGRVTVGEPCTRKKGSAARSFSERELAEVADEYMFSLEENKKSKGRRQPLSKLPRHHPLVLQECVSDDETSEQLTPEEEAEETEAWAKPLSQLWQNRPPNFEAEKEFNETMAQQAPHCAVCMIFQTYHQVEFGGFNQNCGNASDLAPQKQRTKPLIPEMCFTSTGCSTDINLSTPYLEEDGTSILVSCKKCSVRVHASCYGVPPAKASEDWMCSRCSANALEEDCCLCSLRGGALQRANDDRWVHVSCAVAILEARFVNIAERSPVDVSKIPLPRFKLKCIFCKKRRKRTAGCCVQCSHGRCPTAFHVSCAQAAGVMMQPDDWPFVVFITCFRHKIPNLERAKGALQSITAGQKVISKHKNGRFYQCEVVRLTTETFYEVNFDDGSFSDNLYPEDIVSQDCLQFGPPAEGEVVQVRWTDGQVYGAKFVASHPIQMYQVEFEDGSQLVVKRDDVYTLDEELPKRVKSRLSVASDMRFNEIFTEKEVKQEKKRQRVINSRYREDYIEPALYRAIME
CtBP-E1A blk: blocks the CtBP interaction with E1A | AID 651724 | activity change, % (concentration not given with the values) | AlphaScreen GST-E1A/His-CtBP binding, 1536-well; hits give low values | 340,000 tested, 0.49% active; in the data active means activity change below about -65%; inconclusive means mostly about -30% to -63%
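GST-E1A and His-tagged CtBP (125 nM each as 5X stock) were preincubated with pin-transferred compound for 2 h at 37 °C in the dark, then glutathione donor and nickel acceptor beads were added for 1 h before AlphaScreen reading.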
Numbers stand for hits; - = inactive; ? = inconclusive; . = no result given; ! = a repeat was not active; [ ] = remark or other dose. Unless noted, the call rests on the fitted dose curve; in most records, active means well fitted inhibition curve with a large enough effect; inconclusive means small, poorly fitted or top-dose-only effect; inactive means no such curve, though single readings can be large or run the other way.

SMILES	HP1b binding inh	G9a inh	Six1-Eya2 inh	BAZ2B block	JMJD2A Tudor inh	CtBP-E1A blk
CCOC(=O)C(C)Sc1cc(CS(=O)(=O)c2ccccc2)nc(-c2ccccc2)n1 (stereo not drawn)	-	-[12.7 µM]	-	-	-	-
CSCCC(NC(=O)c1ccccc1Br)C(=O)NCCCn1nc(C)cc1C (stereo not drawn)	-	-	-	-	-	-
COc1cc(O)c(C(CCN2CCN(c3ccccc3)CC2)c2ccc(N(C)C)cc2)c(OC)c1 (stereo not drawn)	20µM	?	-78.0	7.94µM	10µM	-70.0
CCn1cc(C(=O)N[C@@H](CCSC)C(=O)NCCCOC)c(=O)c2cc3c(cc21)OCO3	-	-[0.501 µM]	-	-	-	.
COc1cc2c(cc1OC)C(c1cccs1)N(C(=O)c1cccc(S(=O)(=O)N(C)C)c1)CC2 (stereo not drawn)	-	50.1µM	-	-	?	-
Cc1ccccc1-c1nc(CN2CCN(C(=O)c3ccco3)CC2)c(C)o1	-	50µM	-	-	-	-
CN(C)c1ccc([C@@H]2[C@@H]([N+](=O)[O-])[C@H]3C=Cc4ccccc4N3[C@H]2C(=O)c2ccc(Cl)cc2)cc1	?	7.94µM	-	31.6µM	44.7µM	?
O=C(O)c1ccccc1C(=O)Nc1ccc(S(=O)(=O)Nc2nccs2)cc1	-	-	-	50µM	-	-
CC(C)N1C(=O)CC2(CC[N+](C)(CCOC(=O)C(c3ccccc3)c3ccccc3)CC2)C1=O (stereo not drawn)	-	?	-	45µM	-	-
OCCCn1c(CCNc2nc(-c3ccc(Cl)cc3)cs2)nc2cc(C(F)(F)F)ccc21	-	.	-	.	-	-
CCSc1nc(-c2ccco2)ccc1C#N	-	?	-	-	?	-
COc1cc(/C=N/n2c(-c3ccccc3)n[nH]c2=S)cc(OC)c1OC	?	.	-	-	5µM	-
COc1cc(CN2CCc3nc(Nc4ccc5c(c4)OCCO5)ncc3C2)cc(OC)c1OC	-	-[12.7 µM]	.	?	?	.
COc1cc(Cn2c3ccc(NC(=O)CC(C)C(F)(F)F)cc3c(=O)n2C)ccc1F (stereo not drawn)	.	.	-	.	.	-
COCCSc1ccccc1C(=O)NCc1ccc(S(N)(=O)=O)cc1	-	44.7µM	-	-	-	-
COCC(=O)Nc1nc2n(n1)C(c1ccccc1Cl)CC(c1ccc(OC)cc1)N2 (stereo not drawn)	-	?	-	?	-	-
COCCCN1C(=O)C(=O)/C(=C(/O)c2ccc(OC(C)C)cc2)C1c1ccncc1 (stereo not drawn)	-	44.7µM	-	?	-	-
CCc1ccc(S(=O)(=O)c2cn(Cc3ccccc3)c3cc(F)c(F)cc3c2=O)cc1	-	?	.	-	-	.
Cc1ccc2c(c1)c1c3n2CCN(C(=O)CN2CCN(C)CC2)C3CCC1 (stereo not drawn)	-	45µM	-	?	?	-
CCCCN(CCCC)S(=O)(=O)c1ccc(NC(=O)Cc2cccs2)cc1	-	-	-	?	45µM	-
COc1cccc(CN2CCc3nc(N4CCN(C)CC4)ncc3C2)c1	-	-	.	?	?	.
COc1ccccc1-c1noc(-c2ccccc2C(=O)NCc2ccco2)n1	-	-	-	-	-	-
O=C(Nc1ccc(F)cc1)Nc1ccc2snnc2c1	-	-	.	-	-	.
CCOc1ccc(-c2cc(C(=O)N3CCN(c4ccc(C)cc4)C(C)C3)c3ccccc3n2)cc1 (stereo not drawn)	-	-	.	?	?	.
COc1ccc(CNc2ccc3c(c2)nc(C)n3C)cc1	-	3.5µM	-	-	-	-
SMILES	HP1b binding inh	G9a inh	Six1-Eya2 inh	BAZ2B block	JMJD2A Tudor inh	CtBP-E1A blk
O=C(NCCc1ccc(Cl)cc1)C1CCN(S(=O)(=O)c2ccc(-n3cnnn3)cc2)CC1	-	-	-	-	79µM	-
O=C(O)CS(=O)(=O)CC(=O)NCc1cccc(C(F)(F)F)c1	-	-	-	?	-	-
CC(C)(C)NC(=O)C1c2ccccc2OCC(=O)N1CCCN1CCOCC1 (stereo not drawn)	.	.	-	.	.	-
CN(C)CCOc1ccc2ccccc2c1	?	11µM	-	45µM	10µM	-
CCOc1cc(N2CCOCC2)c(OCC)cc1NC(C)C(=O)N1CCC(C)CC1 (stereo not drawn)	-	40µM	-	-	?	-
CCN(CC)S(=O)(=O)c1cccc(C(=O)N/N=C/c2ccccc2OCC(=O)O)c1	-	22µM	-	50µM	?	-
O=S(=O)(c1ccc(Cl)cc1)c1nc(-c2ccco2)oc1SCc1ccccc1F	-	-	.	-	-	.
COc1cc(/C=C2/CC/C(=C/c3ccc(O)c(OC)c3)C2=O)ccc1O	-	?	-	?	-[11.4 µM]	-
O=C(Nc1nc(-c2ccco2)c(-c2ccco2)s1)C1CC(=O)N(c2ccc3c(c2)OCCO3)C1 (stereo not drawn)	-	?	?	11µM	25µM	-
Cc1ccc(OCC(=O)Nc2ccc(N3CCCC3)cc2)cc1C	?	11.2µM	-	28.2µM	31.6µM	-
COc1ccccc1NC(=O)Nc1nc(CC(=O)Nc2ccc(OC)c(OC)c2)cs1	-	-[2.33 µM]	-	-	-	-
CCOc1ccccc1C(=O)Nc1nnc(SCC(=O)N2CCOCC2)s1	-	-	-	-	-	-
N#Cc1cnc2nc1NCCCCCCC2	.	.	-	.	.	-
CS(=O)(=O)N1CCC(C(=O)N2CCN(c3ccccc3F)CC2)CC1	-	-	-	-	?	-
Cc1ccc(C(=O)Oc2ccc(/C=N/NC(N)=O)cc2)cc1	-	28.2µM	-	?	-	.
COc1cc(C2NC(=O)NC(O)(C(F)(F)F)C2C(=O)c2ccc(Cl)cc2)ccc1O (stereo not drawn)	-	79µM	-	-	-	-
CCOc1cc(C2C(C(=O)Nc3ccccc3)=C(C)Nc3ncnn32)cc(Br)c1O (stereo not drawn)	-	10µM	.	79.4µM	?	.
O=C(NNS(=O)(=O)c1cccc(Cl)c1Cl)c1cccc(S(=O)(=O)N2CCOCC2)c1	-	32µM	-	-	?	-
COC(=O)c1ccc([C@H]2Nc3ccc(S(=O)(=O)Nc4ccc(F)cc4)cc3[C@H]3C=CC[C@H]32)cc1	-	5.6µM	.	?	?	.
COc1cc2nc(/C=C/c3ccc(N(C)C)cc3)sc2cc1SC	?	?	?	22µM	25µM	-
Cc1ccc(S(=O)(=O)Nc2ccc(N3CCOCC3)cc2)cc1C	-	44.7µM	-	-	?	-
CC(=NNC(=S)N1CCN(c2ccccn2)CC1)c1ccccn1	?	.	?	.	56µM	?
CCCSc1nc2c(cnn2-c2ccc(C)c(C)c2)c(=O)[nH]1	-	-	-	-	-	-
COCCNC(=S)Nc1ccc(N2CCOCC2)c(S(=O)(=O)Nc2ccc(Cl)cc2)c1	.	.	-	.	.	-
Cn1c(SCC(=O)N2c3ccccc3Sc3ccccc32)nc2ccccc21	-	-	-	-	?	-
